# Bioassay records as filed in PubChem BioAssay.
# Insulin prom up = insulin promoter activators in MIN6 cells, imaging, high-content screening, mouse beta cells | MIN6 insulin promoter-GFP reporter; active compounds read high | AID 1625, 2009 | 190,000 tested, 0.3% active | z-score at 5 µM;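 active = z-score above 3 at 5 µM with at least 500 cells counted in the well; inconclusive = wells under 500 cells, flagged as cytotoxic or low count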
# S1P3 antag-1 = S1P3 receptor antagonists, primary screen, cell-based. inhibition, % at 4.98 µM. CHO S1P3 NFAT-BLA reporter, FRET fluorescence, antagonist mode. 170,000 tested, 0.27% active. AID 485, 2006. Sphingosine 1-phosphate receptor 3 (Homo sapiens), Q99500;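 active = inhibition above the plate cutoff, the mean inhibition of test wells on that plate plus 3 SD, cut at about 28% in these data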;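 also: cells challenged with S1P at its EC80 of 0.8 µM; blue over green emission ratio from cleaved BLA substrate after 4 h stimulation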
# Hsp70 act = Hsp70 transcriptional activators, primary screen, cell-based, HeLa, Hsp70 promoter luciferase, luminescence, 10 µM | HeLa Hsp70 promoter luciferase reporter; scaled: vehicle 0, proteasome-inhibitor control 100% | activation, % at 10 µM | 200,000 tested, 0.04% active;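 active = activation above the mean across all tested compounds plus 3 SD, cutoff set per campaign, cut at about 5.5% in these data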
# Insulin prom inh = inhibitors of insulin promoter-driven GFP, primary screen, imaging, TRM-6 cells (human fetal islet line), eGFP reporter, cell count; reporter expression induced with tamoxifen; inhibition, % at 2 µM; 130,000 tested, 0.9% active; AID 1273, 2008;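 active = inhibition above the mean plus 3 SD, with well images judged a real hit on visual review, cut at about 60% in these data, passing the limit was not always enough; inconclusive = inhibition over the cutoff but images rejected on review; inactive = inhibition not above the cutoff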
# S1P4 antagonist = S1P4 receptor antagonists, primary screen, cell-based; AID 1510, 2009; 220,000 tested, 0.26% active; S1P4-expressing cells, antagonist mode, reporter read-out; Sphingosine 1-phosphate receptor 4 (Homo sapiens), O95977; inhibition, % at 4.98 µM; in the data active = inhibition above about 29%
# Target sequence (O95977 whole entry, looked up): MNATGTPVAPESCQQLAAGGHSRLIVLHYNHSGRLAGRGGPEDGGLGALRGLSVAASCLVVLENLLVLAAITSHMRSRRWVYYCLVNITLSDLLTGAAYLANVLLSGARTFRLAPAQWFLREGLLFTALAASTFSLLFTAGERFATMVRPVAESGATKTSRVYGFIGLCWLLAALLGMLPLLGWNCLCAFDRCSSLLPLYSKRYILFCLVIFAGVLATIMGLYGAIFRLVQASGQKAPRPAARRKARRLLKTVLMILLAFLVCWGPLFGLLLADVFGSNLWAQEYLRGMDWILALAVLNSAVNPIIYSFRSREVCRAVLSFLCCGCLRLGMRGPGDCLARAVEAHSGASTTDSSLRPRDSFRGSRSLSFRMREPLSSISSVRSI
# S1P4 ag = S1P4 receptor agonists, primary screen, cell-based; activation, % at 4.98 µM; Sphingosine 1-phosphate receptor 4 (Homo sapiens), O95977; 220,000 tested, 0.35% active; S1P4-expressing cell line, agonist reporter assay; in the data active = activation above about 11%
# S1P3 antag-2 = S1P3 receptor antagonists, retest, confirmation, cell-based; shares compounds with S1P3 antag-1; CHO S1P3 NFAT-BLA reporter, FRET, antagonist mode; inhibition, % at 4.98 µM; 240 tested, 30% active; AID 1429, 2008;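 active = inhibition above the hit threshold that was computed for the earlier primary screen, cut at about 30% in these data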
# Hsp70 act dose = Hsp70 transcriptional activators, dose response, cell-based, HeLa, Hsp70 promoter luciferase, luminescence, triplicate | shares compounds with Hsp70 act | HeLa hsp70.1pr-luc reporter | calls only at 99 µM | 70 tested, 10% active | AID 1252, 2008;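 active = over 50% activation at some tested dose; inactive = under 50% activation at every tested dose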
# S1P4 ag conf = S1P4 receptor agonists, retest, confirmation, cell-based, high throughput; 740 tested, 7% active; AID 1523, 2009; shares compounds with S1P4 ag; S1P4 agonist cell-based reporter assay; activation, % at 4.98 µM; in the data active = activation above about 12%
# S1P1 ag = S1P1 receptor agonists, human, counter-screen for S1P4 agonist project, cell-based; shares compounds with S1P4 ag; S1P1 agonist cell-based assay, activation; activation, % at 4.98 µM; 740 tested, 4% active; in the data active = activation above about 21%
# S1P4 antag cf = S1P4 receptor antagonists, human, confirmation, cell-based | shares compounds with S1P4 antagonist | S1P4-expressing cell line, antagonist mode, reporter read-out | inhibition, % at 4.98 µM | 520 tested, 71% active | AID 1524, 2009; in the data active = inhibition above about 30%
# S1P1 antag = S1P1 receptor antagonists, human, counter-screen for S1P4 antagonist project, cell-based; AID 1564, 2009; inhibition, % at 4.98 µM; cell-based S1P1 antagonist counterscreen, inhibition; shares compounds with S1P4 antagonist; 520 tested, 37% active; in the data active = inhibition above about 40%;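 also: receptor stimulated with S1P near its EC80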
# Numbers stand for hits; i = inactive; ? = inconclusive; nt = no result given; + = active, no number. Sampled rows, rich in hits. Any-hit rate of the full collection: about 1.5%.
SMILES,Insulin prom up,S1P3 antag-1,Hsp70 act,Insulin prom inh,S1P4 antagonist,S1P4 ag,S1P3 antag-2,Hsp70 act dose,others
CCn1c(NC(=S)Nc2ccccc2)nc2ccccc21,i,nt,i,i,i,i,nt,nt,
COC(=O)c1ccccc1NC(=O)C(=O)NCc1ccncc1,i,i,i,nt,i,i,nt,nt,
CC(C)C(=O)N1CCN(c2ccc(NC(=O)c3ccc([N+](=O)[O-])o3)cc2Cl)CC1,i,i,73.7,i,46.8,i,nt,i,
Cc1c(N=C2N=C(NC(=O)Nc3ccc(Cl)cc3)c3ccccc32)c(=O)n(-c2ccccc2)n1C,i,40,i,nt,i,i,i,nt,
O=C(OCn1ncc(Cl)c(Cl)c1=O)c1ccc(F)cc1,nt,nt,13.0,i,i,i,nt,i,
COc1ccc(Cc2nnc3c4cnn(C)c4ncn23)cc1,nt,i,i,i,i,i,nt,nt,
Cn1c(CCN2CCOCC2)nc2cc(NC(=O)COc3ccc(Cl)cc3)ccc21,i,i,8.7,nt,i,i,nt,i,
O=C1NC(=O)C2(COC3(CCCC3)OC2)S1,i,i,28.3,nt,i,i,nt,i,
Cn1c(SCc2ccccc2)nnc1-c1ccc2nonc2c1,i,30,nt,nt,i,i,i,nt,
COc1ccc(CN(CC2CCC(C(=O)O)CC2)C(=S)Nc2ccccc2C)cc1 (stereo not given),i,i,i,nt,i,i,nt,nt,
COc1cccc(-c2cc(C(F)(F)F)n3nc(C(=O)N4CCCCC4c4cccnc4)cc3n2)c1 (stereo not given),i,i,i,i,i,i,nt,nt,
CCOC(=O)Cc1csc(NC(NC(=O)OCC)(C(=O)OCC)C(F)(F)F)n1 (stereo not given),nt,nt,i,i,i,i,nt,nt,
CCN(CC)c1ccc(NC(=S)NC(=O)c2cccs2)cc1,i,i,i,nt,i,i,nt,nt,
CC(=O)c1ccc(Nc2c3c(nc4ccccc24)CCCC3)cc1,i,29.0,nt,nt,i,27.0,i,nt,S1P4 ag conf=i;S1P1 ag=i
O=C(Cn1cnc2ccccc2c1=O)Nc1cccc(-c2nnc3n2CCCCC3)c1,nt,nt,i,i,i,i,nt,nt,
COC(=O)Nc1ccc(S(=O)(=O)NCc2ccccn2)cc1,i,i,5.8,i,i,i,nt,i,
CC1=NOC(=O)/C1=C\c1ccc(-c2ccc(Cl)cc2Cl)o1,i,nt,5.8,nt,i,i,nt,i,
C=CS(=O)(=O)c1ccc(Oc2ccc(S(=O)(=O)C=C)cc2)cc1,i,99.5,48.4,i,i,i,nt,i,
O=c1[nH]c(=O)n(-c2ccc(F)cc2)c2c1C(C(F)(F)F)(C(F)(F)F)N=C(c1ccc(F)cc1)N2,i,i,i,nt,i,i,nt,nt,
CCCC(CCC)=NNC(=O)CN(Cc1ccccc1)S(=O)(=O)c1ccccc1,i,i,i,i,i,i,nt,nt,
O=C(CCN1CCCCC1)c1ccccc1,i,nt,i,i,i,i,nt,nt,
O=C(Nc1ccc(F)cc1)Nc1cc(OCC(F)(F)F)cc(OCC(F)(F)F)c1,i,34.8,i,i,100.2,i,i,nt,S1P4 antag cf=110.4;S1P1 antag=i
O=C1N/C(=N\S(=O)(=O)Cc2ccccc2)S/C1=C/c1cc([N+](=O)[O-])ccc1O,i,32.0,nt,nt,44.2,i,i,nt,S1P4 antag cf=58.7;S1P1 antag=50.2
Cc1ccc(C(=O)N/C(=C\c2ccc(-c3ccc([N+](=O)[O-])cc3)o2)C(=O)NC2CCS(=O)(=O)C2)cc1 (stereo not given),i,i,i,nt,i,i,nt,nt,
Cc1c(NC(=O)Nc2ccc(Cl)cc2)c(=O)n(-c2ccccc2)n1C,i,i,i,i,i,i,nt,nt,
SMILES,Insulin prom up,S1P3 antag-1,Hsp70 act,Insulin prom inh,S1P4 antagonist,S1P4 ag,S1P3 antag-2,Hsp70 act dose,others
CCCCCCCCCCn1c2c(c(=N)c3c1CCC3)CCC2,?,nt,i,i,i,i,nt,nt,
Cc1ccc(NC(=O)C(OC(=O)c2ccc(C=O)cc2)c2ccccc2)cc1Cl (stereo not given),i,30,i,nt,i,i,i,nt,
O=C(OCn1ncc(Cl)c(Cl)c1=O)c1ccccc1Cl,nt,nt,7.4,i,i,i,nt,+,
O=C(NCc1ccc(N2CCCC2=O)cc1)c1cnccn1,i,nt,i,i,i,i,nt,nt,
OCCC1CN(Cc2cccnc2)CCN1CCc1ccccc1 (stereo not given),i,i,i,nt,i,i,nt,nt,
CCCCN(C)CC(O)Cn1cc(/C=C/C(=O)c2cccs2)c2ccccc21 (stereo not given),4.79,32.7,i,i,47.2,i,i,nt,S1P4 antag cf=61.2;S1P1 antag=87.6
CN(C)c1ccc(/C=C/c2ccc3ccccc3n2)cc1,7.29,46.2,nt,nt,31.9,20.5,45.3,nt,S1P4 ag conf=i;S1P1 ag=i;S1P4 antag cf=63.0;S1P1 antag=44.0
O=C(Nc1ccc(F)cc1)N1CCOCC1,i,i,i,i,i,i,nt,nt,
CCOC(=O)N1CCN(S(=O)(=O)c2ccc(OCC(=O)OC)c(C)c2)CC1,i,i,i,i,i,i,nt,nt,
CCN(CC)c1ccc(/C=C/c2cc(-c3ccccc3)c3ccccc3n2)cc1,15.3,76.1,nt,nt,46.3,i,90.2,nt,S1P4 antag cf=90.7;S1P1 antag=103.8
CN(c1ccccc1)c1cc(=O)[nH]c(=O)[nH]1,i,i,i,nt,i,i,nt,nt,
Cc1cc(C)c(S(=O)(=O)NCc2ccncc2)c(C)c1,nt,nt,i,i,i,i,nt,nt,
COC(=O)c1cc(=O)n(CCc2ccccc2F)c(=Nc2ccc(F)c(Cl)c2)s1,i,nt,i,nt,i,i,nt,nt,
CCOC(=O)COc1cccc2c(=O)n(CC(=O)NCc3ccc(F)cc3)ccc12,i,29.9,nt,nt,32.8,i,i,nt,S1P4 antag cf=29.9;S1P1 antag=72.8
N#Cc1ccc(NC(=O)c2nc(-c3ccccc3)n(-c3ccccc3)n2)cc1,i,nt,6.7,i,i,i,nt,i,
CC(CC1CC(C)(C)OC1=O)C(=O)Nc1ccc([N+](=O)[O-])cc1 (stereo not given),i,i,5.6,nt,i,i,nt,i,
COCC(=O)Nc1cccc(Br)c1,i,i,6.3,i,i,i,nt,i,
CCCCCCCCCn1c2c(c(=N)c3c1CCC3)CCCC2,i,55,i,i,i,i,41,nt,
